Data on 1 sequence can be found in paper PMC7862700, “An all-to-all approach to the identification of sequence-specific readers for epigenetic DNA modifications on cytosine”.

Common to all, as to assay: DAPPL (digital affinity profiling via proximity ligation, sequencing); 10 mM Tris-HCl pH 7.5, 50 mM NaCl, 1 mM DTT, 4% glycerol, room temperature, 30 min; GST-TFs on glutathione beads, 16-mer random dsDNA library, 0.1% formaldehyde crosslink after washing; high values mean tight binding
Holding throughout (details): protein: recombinant; tags: N-terminal GST; dsDNA, one strand shown

One test concerns the target T1, FLI1 (Homo sapiens, UniProt Q01543 1-452).
T1 sequence: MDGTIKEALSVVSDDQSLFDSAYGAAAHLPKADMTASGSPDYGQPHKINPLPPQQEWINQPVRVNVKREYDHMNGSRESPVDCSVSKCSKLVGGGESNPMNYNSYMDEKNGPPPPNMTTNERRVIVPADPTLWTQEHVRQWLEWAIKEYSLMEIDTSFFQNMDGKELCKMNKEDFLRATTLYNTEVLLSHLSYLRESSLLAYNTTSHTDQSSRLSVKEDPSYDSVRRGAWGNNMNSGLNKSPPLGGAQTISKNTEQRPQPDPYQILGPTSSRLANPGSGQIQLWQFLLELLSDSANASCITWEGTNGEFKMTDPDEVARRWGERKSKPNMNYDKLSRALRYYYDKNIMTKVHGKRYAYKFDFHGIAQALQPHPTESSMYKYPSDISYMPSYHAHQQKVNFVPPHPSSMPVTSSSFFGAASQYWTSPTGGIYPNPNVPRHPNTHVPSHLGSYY
An outline of the steps:
(§1)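 Human transcription factors fused to GST were expressed in yeast, captured on glutathione beads, given DNA barcodes and pooled with a GST-only negative control. Pools were incubated with 200 nmole of a 16-mer random double-stranded DNA library in Tris/NaCl/DTT/glycerol buffer at room temperature for 30 min. They were then washed, crosslinked with 0.1% formaldehyde, proximity-ligated (BsaI/T4 ligase, 1 h, 37 °C), PCR-amplified and sequenced on an Illumina NextSeq500. Binding signal is each 6-mer's read frequency for a factor divided by its frequency for the GST control.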

A further test has as its target T2, ELK1 (Homo sapiens, UniProt P19419 1-428).
T2 sequence: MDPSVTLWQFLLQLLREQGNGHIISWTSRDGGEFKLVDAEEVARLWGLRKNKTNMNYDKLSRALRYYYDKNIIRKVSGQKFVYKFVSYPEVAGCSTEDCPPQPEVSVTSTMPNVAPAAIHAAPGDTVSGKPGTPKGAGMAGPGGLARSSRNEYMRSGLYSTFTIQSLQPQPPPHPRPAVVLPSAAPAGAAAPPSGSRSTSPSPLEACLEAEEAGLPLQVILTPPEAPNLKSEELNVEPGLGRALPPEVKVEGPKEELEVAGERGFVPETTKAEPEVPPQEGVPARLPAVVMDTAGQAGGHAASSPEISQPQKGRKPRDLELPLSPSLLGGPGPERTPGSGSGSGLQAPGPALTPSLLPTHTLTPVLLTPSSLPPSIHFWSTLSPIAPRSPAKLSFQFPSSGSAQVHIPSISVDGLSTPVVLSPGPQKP
An outline of the steps:
as §1

The next test has as its target T3, ERG (Homo sapiens, UniProt P11308 1-479).
T3 sequence: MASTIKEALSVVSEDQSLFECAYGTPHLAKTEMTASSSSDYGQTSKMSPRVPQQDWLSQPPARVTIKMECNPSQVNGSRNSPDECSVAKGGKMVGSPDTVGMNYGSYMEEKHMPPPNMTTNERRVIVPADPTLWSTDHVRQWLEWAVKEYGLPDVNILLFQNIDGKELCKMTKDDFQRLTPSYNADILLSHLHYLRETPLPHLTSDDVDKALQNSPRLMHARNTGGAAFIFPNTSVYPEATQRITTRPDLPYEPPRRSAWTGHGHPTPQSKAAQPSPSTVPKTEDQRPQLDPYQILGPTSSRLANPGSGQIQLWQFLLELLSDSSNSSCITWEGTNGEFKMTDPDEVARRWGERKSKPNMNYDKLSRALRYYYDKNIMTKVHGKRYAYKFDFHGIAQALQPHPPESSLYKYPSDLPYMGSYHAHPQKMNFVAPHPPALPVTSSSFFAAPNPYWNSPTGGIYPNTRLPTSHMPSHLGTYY
An outline of the steps:
as §1

The next test deals with ELF1 (Homo sapiens, UniProt P32519 1-619). In short, it runs like this:
as §1

In another test the target is T4, EHF (Homo sapiens, UniProt Q9NZC4 1-300).
T4 sequence: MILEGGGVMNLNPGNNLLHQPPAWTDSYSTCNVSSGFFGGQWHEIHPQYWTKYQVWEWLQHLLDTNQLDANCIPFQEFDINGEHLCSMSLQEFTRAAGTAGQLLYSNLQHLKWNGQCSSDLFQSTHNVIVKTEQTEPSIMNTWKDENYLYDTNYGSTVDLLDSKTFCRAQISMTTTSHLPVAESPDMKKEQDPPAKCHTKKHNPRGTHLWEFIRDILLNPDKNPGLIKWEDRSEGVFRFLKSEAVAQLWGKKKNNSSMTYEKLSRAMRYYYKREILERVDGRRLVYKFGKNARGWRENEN
An outline of the steps:
as §1

The target in a further test is SPIB (Homo sapiens, UniProt Q01892 1-262). In short, it runs like this:
as §1

Another test addresses T5, ELK3 (Homo sapiens, UniProt P41970 1-407).
T5 sequence: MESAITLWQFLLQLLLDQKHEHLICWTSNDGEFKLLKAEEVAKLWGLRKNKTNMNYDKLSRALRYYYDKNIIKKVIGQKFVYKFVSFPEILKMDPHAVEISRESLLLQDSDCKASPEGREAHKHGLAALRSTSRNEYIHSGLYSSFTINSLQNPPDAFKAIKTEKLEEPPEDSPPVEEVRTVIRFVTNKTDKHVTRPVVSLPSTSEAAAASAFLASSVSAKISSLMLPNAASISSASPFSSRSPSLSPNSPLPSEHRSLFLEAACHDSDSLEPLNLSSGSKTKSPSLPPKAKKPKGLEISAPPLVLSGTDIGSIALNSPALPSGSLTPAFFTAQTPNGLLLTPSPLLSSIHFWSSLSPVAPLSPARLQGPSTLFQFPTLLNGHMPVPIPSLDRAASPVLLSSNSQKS
An outline of the steps: as §1

Another test addresses T6, SPIC (Homo sapiens, UniProt Q8N5J4 1-248).
T6 sequence: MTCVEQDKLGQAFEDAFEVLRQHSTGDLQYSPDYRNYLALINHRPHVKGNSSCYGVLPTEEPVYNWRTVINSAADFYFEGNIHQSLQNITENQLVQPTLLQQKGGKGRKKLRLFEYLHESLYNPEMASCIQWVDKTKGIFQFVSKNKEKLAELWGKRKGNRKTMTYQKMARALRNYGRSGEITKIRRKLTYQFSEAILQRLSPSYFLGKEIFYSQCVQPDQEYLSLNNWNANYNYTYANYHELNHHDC
An outline of the steps:
as §1

Another test deals with ELF4 (Homo sapiens, UniProt Q99607 1-663). In short, it runs like this: as §1
ELF4, sequence (Q99607 whole entry): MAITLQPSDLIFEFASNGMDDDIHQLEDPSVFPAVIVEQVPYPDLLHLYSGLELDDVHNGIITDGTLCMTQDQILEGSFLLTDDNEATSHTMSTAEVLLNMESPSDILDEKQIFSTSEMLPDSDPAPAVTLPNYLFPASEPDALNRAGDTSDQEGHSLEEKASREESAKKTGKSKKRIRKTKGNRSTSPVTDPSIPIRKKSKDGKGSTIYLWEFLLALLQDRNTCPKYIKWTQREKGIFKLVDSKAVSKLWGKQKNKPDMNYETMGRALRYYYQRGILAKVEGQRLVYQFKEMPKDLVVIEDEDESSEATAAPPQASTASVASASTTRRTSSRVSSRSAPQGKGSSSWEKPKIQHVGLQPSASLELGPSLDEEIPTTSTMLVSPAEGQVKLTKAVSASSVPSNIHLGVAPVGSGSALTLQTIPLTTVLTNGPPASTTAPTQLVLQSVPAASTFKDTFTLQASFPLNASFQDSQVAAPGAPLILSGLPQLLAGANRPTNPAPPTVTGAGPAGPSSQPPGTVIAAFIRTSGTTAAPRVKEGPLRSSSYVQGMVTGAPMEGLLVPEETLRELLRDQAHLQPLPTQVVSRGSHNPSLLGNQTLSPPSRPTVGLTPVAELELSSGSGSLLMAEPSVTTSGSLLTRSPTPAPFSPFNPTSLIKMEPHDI
Another test addresses T7, ELK4 (Homo sapiens, UniProt P28324-2 1-405).
T7 sequence: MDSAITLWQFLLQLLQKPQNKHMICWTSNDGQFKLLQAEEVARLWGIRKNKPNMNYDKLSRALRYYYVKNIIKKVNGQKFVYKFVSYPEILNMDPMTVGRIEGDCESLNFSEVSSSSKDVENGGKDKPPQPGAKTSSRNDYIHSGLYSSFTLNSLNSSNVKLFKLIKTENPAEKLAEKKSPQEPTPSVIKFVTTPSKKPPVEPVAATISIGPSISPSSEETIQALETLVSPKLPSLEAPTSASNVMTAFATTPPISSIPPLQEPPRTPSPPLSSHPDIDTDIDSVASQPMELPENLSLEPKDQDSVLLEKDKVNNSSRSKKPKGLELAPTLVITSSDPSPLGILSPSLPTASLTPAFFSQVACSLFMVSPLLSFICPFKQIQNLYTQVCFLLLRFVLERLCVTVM
An outline of the steps: as §1

Another test deals with T8, ELF3 (Homo sapiens, UniProt P78545 1-371).
T8 sequence: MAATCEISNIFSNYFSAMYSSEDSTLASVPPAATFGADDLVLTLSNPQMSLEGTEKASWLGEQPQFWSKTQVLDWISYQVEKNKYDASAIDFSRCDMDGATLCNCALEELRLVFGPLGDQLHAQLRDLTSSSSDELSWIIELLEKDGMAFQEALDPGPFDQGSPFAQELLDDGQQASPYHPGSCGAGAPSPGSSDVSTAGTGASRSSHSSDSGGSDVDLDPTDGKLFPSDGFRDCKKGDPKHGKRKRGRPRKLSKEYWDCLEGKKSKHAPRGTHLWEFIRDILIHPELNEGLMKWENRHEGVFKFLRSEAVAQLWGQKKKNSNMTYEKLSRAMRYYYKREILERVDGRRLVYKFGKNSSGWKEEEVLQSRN
In short, it runs like this: as §1

For another test, the target named is ETV1 (Homo sapiens, UniProt P50549 1-477). In short, it runs like this:
as §1

A further test has as its target T9, ERF (Homo sapiens, UniProt P50548 1-548).
T9 sequence: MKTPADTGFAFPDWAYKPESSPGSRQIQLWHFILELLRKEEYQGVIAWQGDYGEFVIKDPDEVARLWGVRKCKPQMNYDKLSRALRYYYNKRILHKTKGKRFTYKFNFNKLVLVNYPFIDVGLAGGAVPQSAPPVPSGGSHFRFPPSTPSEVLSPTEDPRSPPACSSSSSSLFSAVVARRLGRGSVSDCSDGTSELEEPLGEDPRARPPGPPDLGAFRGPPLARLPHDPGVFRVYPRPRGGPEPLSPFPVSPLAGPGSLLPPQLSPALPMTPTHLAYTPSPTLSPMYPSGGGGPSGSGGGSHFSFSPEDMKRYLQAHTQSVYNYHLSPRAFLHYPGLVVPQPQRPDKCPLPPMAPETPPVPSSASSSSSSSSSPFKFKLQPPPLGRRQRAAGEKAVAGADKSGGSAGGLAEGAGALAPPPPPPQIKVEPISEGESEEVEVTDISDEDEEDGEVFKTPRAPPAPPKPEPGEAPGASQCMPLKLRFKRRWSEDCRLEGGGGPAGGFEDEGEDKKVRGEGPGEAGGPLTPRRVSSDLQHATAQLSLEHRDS
In short, it runs like this:
as §1

For a further test, the target named is T10, ETV3L (Homo sapiens, UniProt Q6ZN32 1-361).
T10 sequence: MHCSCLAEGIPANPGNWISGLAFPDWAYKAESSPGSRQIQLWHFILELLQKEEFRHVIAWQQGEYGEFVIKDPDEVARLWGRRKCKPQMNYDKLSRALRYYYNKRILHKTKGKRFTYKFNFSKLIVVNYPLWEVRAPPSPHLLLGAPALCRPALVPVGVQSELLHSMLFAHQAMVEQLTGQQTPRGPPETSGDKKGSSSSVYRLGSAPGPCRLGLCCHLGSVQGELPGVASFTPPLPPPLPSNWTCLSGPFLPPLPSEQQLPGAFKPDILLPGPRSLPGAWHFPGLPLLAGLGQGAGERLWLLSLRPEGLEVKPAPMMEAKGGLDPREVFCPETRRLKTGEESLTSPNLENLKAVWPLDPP
An outline of the steps:
as §1

The target in a further test is T11, ETV7 (Homo sapiens, UniProt Q9Y603 1-341).
T11 sequence: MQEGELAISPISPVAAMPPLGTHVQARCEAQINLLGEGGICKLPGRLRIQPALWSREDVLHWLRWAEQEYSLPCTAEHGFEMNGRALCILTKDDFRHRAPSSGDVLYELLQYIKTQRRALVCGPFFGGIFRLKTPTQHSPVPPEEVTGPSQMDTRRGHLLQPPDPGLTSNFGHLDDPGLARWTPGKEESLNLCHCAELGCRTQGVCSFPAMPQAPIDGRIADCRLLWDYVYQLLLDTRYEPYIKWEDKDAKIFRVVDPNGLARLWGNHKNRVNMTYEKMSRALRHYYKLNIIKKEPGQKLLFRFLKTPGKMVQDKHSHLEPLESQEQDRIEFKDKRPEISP
In short, it runs like this:
as §1

In another test the target is T12, ETV3 (Homo sapiens, UniProt P41162-2 1-143).
T12 sequence: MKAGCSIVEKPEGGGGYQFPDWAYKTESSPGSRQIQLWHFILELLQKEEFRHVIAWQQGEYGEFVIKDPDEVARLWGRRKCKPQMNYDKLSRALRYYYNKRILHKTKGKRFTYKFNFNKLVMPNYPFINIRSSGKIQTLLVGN
In short, it runs like this:
as §1

A further test deals with ETV6 (Homo sapiens, UniProt P41212 1-452). An outline of the steps:
as §1

SPIB, sequence (Q01892 whole entry): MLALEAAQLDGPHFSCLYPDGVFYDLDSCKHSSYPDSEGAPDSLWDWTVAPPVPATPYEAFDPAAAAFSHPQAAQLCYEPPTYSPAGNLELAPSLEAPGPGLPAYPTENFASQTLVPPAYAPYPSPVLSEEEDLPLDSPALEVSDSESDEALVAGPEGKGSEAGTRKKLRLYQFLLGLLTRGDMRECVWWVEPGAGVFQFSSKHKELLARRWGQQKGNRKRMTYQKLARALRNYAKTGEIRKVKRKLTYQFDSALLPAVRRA
ETV1, sequence (P50549 whole entry): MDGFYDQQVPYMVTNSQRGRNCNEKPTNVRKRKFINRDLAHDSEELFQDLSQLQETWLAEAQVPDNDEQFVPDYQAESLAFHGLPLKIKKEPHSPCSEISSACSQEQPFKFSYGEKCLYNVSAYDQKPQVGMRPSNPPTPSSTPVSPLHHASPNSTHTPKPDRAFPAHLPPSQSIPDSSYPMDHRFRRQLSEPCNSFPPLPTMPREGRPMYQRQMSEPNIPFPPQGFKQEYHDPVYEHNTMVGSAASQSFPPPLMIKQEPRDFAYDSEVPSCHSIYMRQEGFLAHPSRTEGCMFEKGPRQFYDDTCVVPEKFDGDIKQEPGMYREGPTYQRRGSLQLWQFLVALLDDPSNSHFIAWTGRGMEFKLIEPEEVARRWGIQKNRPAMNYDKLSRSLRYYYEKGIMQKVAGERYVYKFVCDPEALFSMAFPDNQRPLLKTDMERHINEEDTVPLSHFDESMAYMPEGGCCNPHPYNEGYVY
ETV6, sequence (P41212 whole entry): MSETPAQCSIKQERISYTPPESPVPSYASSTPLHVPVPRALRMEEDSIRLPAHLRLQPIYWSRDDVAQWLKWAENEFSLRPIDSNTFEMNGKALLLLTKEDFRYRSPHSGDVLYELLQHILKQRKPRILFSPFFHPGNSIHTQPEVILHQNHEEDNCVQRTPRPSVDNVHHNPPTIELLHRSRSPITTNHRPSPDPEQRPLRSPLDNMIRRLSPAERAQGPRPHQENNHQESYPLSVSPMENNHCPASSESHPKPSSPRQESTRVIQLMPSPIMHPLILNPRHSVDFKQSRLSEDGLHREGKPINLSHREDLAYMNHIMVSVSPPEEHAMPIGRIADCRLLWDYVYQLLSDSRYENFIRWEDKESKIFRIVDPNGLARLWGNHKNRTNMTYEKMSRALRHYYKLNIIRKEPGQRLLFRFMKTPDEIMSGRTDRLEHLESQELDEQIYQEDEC
ELF1, sequence (P32519 whole entry): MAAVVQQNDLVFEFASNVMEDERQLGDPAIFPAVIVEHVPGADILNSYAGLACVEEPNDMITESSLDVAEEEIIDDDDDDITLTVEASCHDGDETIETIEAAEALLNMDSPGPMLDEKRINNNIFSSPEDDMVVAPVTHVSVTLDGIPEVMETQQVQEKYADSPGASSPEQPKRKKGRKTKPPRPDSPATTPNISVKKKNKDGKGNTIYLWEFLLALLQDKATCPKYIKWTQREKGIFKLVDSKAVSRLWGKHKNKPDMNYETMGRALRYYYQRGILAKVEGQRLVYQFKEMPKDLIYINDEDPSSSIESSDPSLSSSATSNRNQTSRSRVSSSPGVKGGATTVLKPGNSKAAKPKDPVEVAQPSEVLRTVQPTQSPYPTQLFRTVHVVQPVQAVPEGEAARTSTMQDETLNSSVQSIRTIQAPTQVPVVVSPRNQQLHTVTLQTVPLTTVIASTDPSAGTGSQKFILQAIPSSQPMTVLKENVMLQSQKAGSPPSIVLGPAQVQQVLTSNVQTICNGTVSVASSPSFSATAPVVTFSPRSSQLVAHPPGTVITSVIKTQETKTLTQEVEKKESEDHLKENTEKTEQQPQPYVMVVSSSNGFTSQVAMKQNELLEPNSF

GCCGCT: the binding signal with FLI1 was 1.09 fold enrichment (6-mer frequency, TF over GST control); in the test with ELK1, 1.08 fold enrichment (6-mer frequency, TF over GST control); in the test with ERG, 1.07 fold enrichment (6-mer frequency, TF over GST control); with ELF1, 1.12 fold enrichment (6-mer frequency, TF over GST control); in the test with EHF it was 1.04 fold enrichment (6-mer frequency, TF over GST control); with SPIB, 1.1 fold enrichment (6-mer frequency, TF over GST control). Moreover, the binding signal with ELK3 is 1.06 fold enrichment (6-mer frequency, TF over GST control); with SPIC, 1.19 fold enrichment (6-mer frequency, TF over GST control); in the test with ELF4 it was 1.14 fold enrichment (6-mer frequency, TF over GST control); with ELK4, 1.1 fold enrichment (6-mer frequency, TF over GST control); with ELF3, 1.1 fold enrichment (6-mer frequency, TF over GST control); in the test with ETV1 it was 1.15 fold enrichment (6-mer frequency, TF over GST control). Moreover, the binding signal in the test with ERF was 1.23 fold enrichment (6-mer frequency, TF over GST control); with ETV3L, 1.01 fold enrichment (6-mer frequency, TF over GST control); with ETV7, 1.05 fold enrichment (6-mer frequency, TF over GST control); with ETV3, 1.03 fold enrichment (6-mer frequency, TF over GST control); with ETV6 it was 1.04 fold enrichment (6-mer frequency, TF over GST control).
